# Test results published in PubChem BioAssay AID449762 (Southern Research Specialized Biocontainment Screening …, 2010).
# The campaign covered roughly 330,000 compounds. About 1,900 (0.58%) were called active. Roughly 4% stayed inconclusive and do not appear here. These entries were drawn from the full list. Measured potencies and affinities stand elsewhere. A number with no mark means an inactive call. Rule as the data show it: inconclusive = inhibition above about 70% without an active follow-up result; inactive = below that.
# Test: M. tuberculosis growth inhibition, HTS (AID 449762);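 also: bacterial growth assessed after seven days of incubation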
# Details: M. tuberculosis H37Rv growth inhibition, 7H9 media; at 25 µM; active compounds read high
row,SMILES,inhibition [%]
1,COC(=O)[C@@H]1C[C@@]2(O)[C@@H](O)[C@@H](O)[C@@H](O)C[C@H]2N1Cc1ccc(C(F)(F)F)cc1,-13
2,CCOC(=O)c1ccc(-c2c(-c3cc(OC)c(OC)c(OC)c3)noc2C)cc1F,8.43
3,CCOC(=O)c1ccc(-c2c(-c3ccc4c(c3)OCO4)noc2-c2ccsc2)cc1F,7.75
4,CCCOc1ccc(N2CC(C(=O)Nc3ncccc3C)CC2=O)cc1 (configuration not stated),25.7
5,O=C1CCc2cc(S(=O)(=O)NC(Cc3ccccc3)C(=O)NCCC3=CCCCC3)ccc2N1 (configuration not stated),-6.41
6,COc1ccccc1Cn1c(=S)[nH]c2cc(C(=O)NCC3CCCO3)ccc2c1=O (configuration not stated),2.37
7,CC(=O)Nc1scc(C)c1-c1nc2ccccc2s1,26
8,CC(=O)N1CCc2c(sc(NC(=O)C3CC3)c2-c2nc3ccccc3s2)C1,15.3
9,Cc1ccccc1NC(=O)Cn1c(C)nc2ccc(NC(=O)C3CC3)cc2c1=O,2.87
10,NS(=O)(=O)c1ccc(N2N=C(c3ccccc3)CC2c2ccc(F)cc2)cc1 (configuration not stated),12.8
11,NS(=O)(=O)c1ccc(N2N=C(c3ccccc3)CC2c2ccccc2)cc1 (configuration not stated),16.9
12,O=C(O)c1ccccc1C(=O)NCCc1c(C(=O)O)[nH]c2ccc(Cl)cc12,7.67
13,COc1cccc(NC(=O)CSc2nc3ccccc3c(=O)n2CCCC(=O)NCCCN2CCOCC2)c1,-10.7
14,CCOC(=O)c1ccc(NC(=S)NCCc2ccc(OC)c(OC)c2)cc1,47.4
15,CCOC(=O)c1ccc(NC(=O)Nc2ccc(F)cc2)cc1,0.77
16,O=C(O)C1CCN(c2ccc(S(=O)(=O)N3CCOCC3)cc2[N+](=O)[O-])CC1,-9.82
17,Cn1cnc(C(=O)NC2CCN(C(=O)OC(C)(C)C)CC2)c1C(=O)NC1CCN(C(=O)OC(C)(C)C)CC1,-7.54
18,CCn1c(N2CCN(C(=O)/C=C/c3ccccc3)CC2)nc2ccccc21,6.08
19,CC(C)Cn1c(N2CCN(C(=O)c3cccs3)CC2)nc2ccccc21,-9
20,CSc1nc2ccccc2n1CC(=O)Nc1c(C)n(C)n(-c2ccccc2)c1=O,-4.84
21,CCOc1ccc(CN2C(=O)c3ccccc3C2C(=O)NC(C)CC)cc1OC (configuration not stated),2.03
22,O=C(NCc1ccco1)c1ccc(-c2ccccc2Cl)o1,-1.96
23,COc1ccc(CCC(=O)OC(C)C(=O)c2ccc(C)cc2)cc1 (configuration not stated),-2.54

row,SMILES,inhibition [%]
1,Cc1noc2ncnc(Sc3c(Cl)cccc3Cl)c12,47.8
2,COc1ccc(Sc2ncnc3onc(C)c23)cc1,3.37
3,O=C(O)/C=C/C(=O)Nc1ccccc1-c1ccccc1NC(=O)/C=C/C(=O)O,3.08
4,CCn1nc(C)c(CCC(=O)O)c1C,4.75
5,Cc1ccc(/C=C/C(=O)OCC(=O)NCCc2ccc(S(N)(=O)=O)cc2)o1,-0.03
6,COc1ccc(/C=N/Nc2ncnc3scc(-c4ccccc4)c23)cc1OC,-0.49
7,COc1cccc(/C=N/Nc2ncnc3scc(-c4ccccc4)c23)c1OC,8.3
8,CC1CCCCN1C(=O)Nc1ccccc1Cl (configuration not stated),-0.25
9,O=S(=O)(c1ccc(S(=O)(=O)N2CCN3CCCC3C2)cc1)N1CCCC1 (configuration not stated),-15.1
10,CCOC(=O)c1sc(NC(=O)CSc2nc3ccccc3s2)c(C(=O)OCC)c1C,12.6
11,CCc1c(O)cc2n(c1=O)-c1ccc(Cl)cc1C2(C)C,-2.84
12,Cc1c(O)cc2n(c1=O)-c1ccc(Cl)cc1C2(C)C,-11.1
13,Cc1ccsc1C1Nc2ccc3ncccc3c2C2=C1C(=O)CCC2 (configuration not stated),2.32
14,O=C(Nc1ccc(Cl)cn1)Nc1ccccc1F,-4.27
15,C=CCn1c(=NC(=O)c2cc(Cl)sc2Cl)sc2cc(S(N)(=O)=O)ccc21,-3.02
16,COCCn1c(=NC(=O)c2cc(Cl)sc2Cl)sc2cc(S(N)(=O)=O)ccc21,-0.08
17,Oc1ccccc1CN1CCN(C(O)(c2ccccc2)c2ccccc2)CC1,12.9
18,COc1cc(OC)c(C(=O)O/N=C(\N)c2ccccn2)cc1OC,7.81
19,N/C(=N\OC(=O)c1cc(Cl)ccc1Cl)c1ccccn1,30
20,C=CC[C@@H](CC(=O)N[C@@H](CO)Cc1ccccc1)C(=O)N[C@H](COC(=O)[C@@H](CC=C)Cc1ccc(F)cc1)C(C)(C)C,-11
21,CCc1ccc(/C=C2/C(=O)N(CC)C(=S)N2C)s1,12.3
22,CCc1ccc(/C=C2/C(=O)N(c3ccccc3)C(=S)N2CC(=O)OC)s1,10.2
23,O=c1cc(CSc2ccc([N+](=O)[O-])cc2)nc2sccn12,-11.9

row,SMILES,inhibition [%]
1,CCN(CC)CCCNC(=O)c1cc2c(Cl)nc3ccccc3c2s1,5.92
2,O=C(NCCCN1CCCC1)c1cc2c(Cl)nc3ccccc3c2s1,9.47
3,O=[N+]([O-])c1ccc(C(=S)N2CCN(Cc3ccccc3)CC2)cc1,6.67
4,CCCCOC(=O)Nc1ccc(S(=O)(=O)Nc2cc(C)nc(C)n2)cc1,50.1
5,CCCCOC(=O)Nc1ccc(S(=O)(=O)Nc2nc(C)cc(C)n2)cc1,0.81
6,O=C(CSC(=S)N1CCCCC1)c1ccccc1,69.2
7,Cc1oc2cc(O)ccc2c(=O)c1-c1cnn(-c2ccccc2)c1,-3.21
8,O=c1c(-c2ccc(O)cc2)coc2cc(O)ccc12,3.16
9,CCc1ccc(-c2cc(C(=O)Nc3c(C)n(C)n(-c4ccccc4)c3=O)c3ccccc3n2)s1,5.93
10,Cc1[nH]n(-c2ccccc2)c(=O)c1/C=N/N(c1ccccc1)c1ccccc1,62.4
11,CCCC(=O)N/C(N)=N/c1nc(C)c2cc(C)ccc2n1,45.9
12,Cc1cc2nc(/N=C(\N)NC(=O)N3c4ccccc4Sc4ccccc43)nc(C)c2cc1C,-0.79
13,Cc1ccc2nc(N=C(N)N)nc(C)c2c1,12.5
14,CCC(=O)N/C(N)=N/c1nc(C)c2cc(C)c(C)cc2n1,7.41
15,COc1ccc(C(=O)Nc2cnccn2)cc1[N+](=O)[O-],-6.82
16,O=C(CCN1C(=O)c2ccccc2C1=O)Nc1nc2ccccc2s1,10.8
17,NC(=O)[C@@H]1CC2(CC(c3cccc(NC(=O)[C@H]4CCC(=O)N4)c3)=NO2)CN1C(=O)COc1ccc(Cl)cc1 (some centres not stated),0.87
18,Cc1cccc(C(=O)Nc2cccc3cccnc23)c1,25.4
19,O=C(CSCc1ccccc1Cl)Nc1c[nH]c(=O)[nH]c1=O,1.55
20,Cn1c(NCC(O)c2ccccc2)nc2c1c(=O)n(Cc1ccc(Cl)cc1)c(=O)n2C (configuration not stated),48.9
21,CC(O)CNc1nc2c(c(=O)n(Cc3ccc(Cl)c(Cl)c3)c(=O)n2C)n1C (configuration not stated),6.85
22,CCOC(=O)c1ccc(COC(=O)CNC(=O)CNC(=O)Cc2ccccc2)cc1,-12.4
23,COc1cc(OC)c(NC(=O)CCCNC(=O)Cn2cnc3sc(C)c(C)c3c2=O)cc1Cl,-3.56

row,SMILES,inhibition [%]
1,CCN(CC(=O)Nc1ccc(NC(C)=O)cc1)C(=O)c1ccccc1SCC(=O)N1CCCC1,6.02
2,O=C(NCCOc1ccccc1F)c1cccc(S(=O)(=O)N2CCN(c3ccccc3)CC2)c1,4.44
3,c1ccc2nc(-c3ccncc3)ccc2c1,-14.1
4,c1ccc(-c2ccc3ccccc3n2)cc1,-0.21
5,Cc1cc(C)c(C#N)c(SCC(=O)c2cc(C)n(CCc3ccccc3)c2C)n1,-0.68
6,O=C(NCCCN1CCOCC1)c1ccc(Sc2ccc(F)cc2)c([N+](=O)[O-])c1,-0.04
7,COc1ccc(NC(=O)CNC(=O)C2CCCCC2)cc1,13.5
8,NS(=O)(=O)c1ccc(NC(=O)CSC2CCCCC2)cc1,-6.63
9,CCC(C)NC(=O)CN1C(=O)NC2(CCOc3ccccc32)C1=O (configuration not stated),7.03
10,CC(C)C1(C(C)C)OC(=O)c2ccccc21,0.62
11,CCCn1ncc(CN2CCC(Cc3cccc(F)c3)(C(=O)OCC)CC2)c1C,-1.6
12,N=c1n(Cc2ccccc2)c2ccccc2n1CC(O)COc1ccccc1 (configuration not stated),14.3
13,COc1ccc(OCC(O)Cn2c(=N)n(Cc3ccccc3)c3ccccc32)cc1 (configuration not stated),26.5
14,CC(=O)CCC(=O)N1CCCC(CNC(=O)c2ccc(-c3ccccc3)cc2)C1 (configuration not stated),-4.64
15,CSCC(=O)N1CCCC(CNC(=O)c2ccc(-c3ccccc3)cc2)C1 (configuration not stated),3.04
16,CC(C)(C)OC(=O)C[C@H]1C/C=C\C[C@H](CC(=O)NCCO)C(=O)NC[C@H](c2ccccc2)OC1=O,-2.46
17,COc1cccc(N(C(=O)CNC(=O)c2ccco2)C(C(=O)NC2CCCC2)c2ccncc2)c1 (configuration not stated),0.28
18,O=C(O)CCCn1cc(NC(=O)COc2ccccc2)cn1,1.85
19,O=C(Cc1ccc(Cl)cc1)NCCCn1ccnc1,0.59
20,Clc1ccc(SCCn2ccnc2)cc1,-6.09
21,CCNCCNC(=O)c1c(O)c2c([nH]c1=O)CCCC2,-0.1
22,Cc1nn(Cc2ccc(Cl)cc2Cl)c(C)c1NC(=O)CCl,70.1
23,Cc1ccc(CCNC(=O)C2CC(c3cccc(F)c3)=NO2)cc1 (configuration not stated),0.56
